HCMV inh – blocks human cytomegalovirus replication; AID 1259415; 4.5% of 410,000 active; HFF cells, HCMV-luciferase reporter, 72 h; active compounds read low; activity change, negative = inhibition, % at 57.5 µM; in the data active means activity change below about -60%; inconclusive means no clear call, values can overlap the other calls; inactive means above about -39%; further: on the % scale 0 is the no-effect control and ±100 the full control effect
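Two-dose cell screen: HFF monolayers treated with compounds and infected with luciferase-expressing HCMV at 1 PFU/cell, 72 h at 37C, then lysed for luciferase measurement.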
HCV inh – blocks hepatitis C virus; AID 651820; Huh7.5.1 HCVcc-Cre infection, luciferase reporter, 44 h; 3.4% of 340,000 active; Potency, µM (titrated, usually from 41.8 µM), for inactives: at the top dose activity change, negative = inhibition, hits mostly inhibitors; further: potency means the concentration at half of the fitted maximal effect; on the % scale 0 is the no-effect control and ±100 the full control effect
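Infectious HCV cell culture screen: compound-treated cells (1,000/well, pre-plated 4 h) are infected with HCVcc-Cre at roughly 0.5 moi and grown 44 h. Infection is quantified by luciferase signal after 15 min substrate incubation at room temperature.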
Pf growth 48h – P. falciparum growth inhibition at 48 hours (one generation); P. falciparum luciferase growth in erythrocytes, 48 h; Potency, µM (doses to about 28.7 µM), for the others: at the top dose activity change, negative = inhibition, hits mostly inhibitors; 5.9% of 310,000 active; AID 504832; further: potency means the concentration at half of the fitted maximal effect; on the % scale 0 is the no-effect control and ±100 the full control effect
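Compounds are pin-transferred into medium, infected erythrocytes (2% hematocrit, 0.1% parasitemia final) are added, and plates sit one parasite generation at 37 C in 5% CO2. Detection reagent is then added and luminescence measured.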
Pf growth 96h – P. falciparum growth inhibition at 96 hour, primary screen for plastid delayed-death inhibitors | P. falciparum luciferase reporter growth, 96 h | AID 504834 | 6.9% of 320,000 active | Potency, µM (highest dose often 28.7 µM), for inactives: at the top dose activity change, negative = inhibition, hits mostly inhibitors; further: potency means the concentration at half of the fitted maximal effect; on the % scale 0 is the no-effect control and ±100 the full control effect
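P. falciparum expressing integrated firefly luciferase grown in erythrocytes (2% hematocrit, 0.05% parasitemia final) with compounds for 96 hours at 37 C, 5% CO2. Growth inhibition read as loss of luminescence after adding luciferase detection reagent.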
HCV confirm – confirmation of hepatitis C virus inhibitors | shares compounds with HCV inh | HCVcc-Cre infectious virus cell assay, luciferase, inhibition | Potency, µM (highest dose often 41.8 µM), inactives show top-dose activity, negative = inhibition, actives largely listed as inhibitors | 78% of 640 active; further: potency means the concentration at half of the fitted maximal effect; nearly all actives have a fitted effect of over 80% in size
HCV cytotox – toxic to HCV host cells, flagging false HCV inhibitors; shares compounds with HCV inh; HCV host cell line cytotoxicity counterscreen; Potency, µM (highest dose often 41.8 µM), for the others: at the highest dose activity change, negative = cytotoxicity, usual class: inhibitors; 22% of 640 active; AID 720576;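 further: potency means the concentration at half of the fitted maximal effect; 44 h compound exposure; on the % scale 0 is the no-effect control and ±100 the full control effect; nearly all actives have a fitted effect of over 55% in size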
The depositor's hits bear a star; ? = inconclusive; . = no result given; ! = not active in a repeat; [ ] = remark or other dose. An excerpt weighted towards active compounds, which were near 13% of everything screened. Unless noted, the call rests on the fitted dose curve; in most records, active means well fitted curve in the direction sought with a large enough effect; inconclusive means small, poorly fitted or top-dose-only effect, or another doubt; inactive means no such curve, though single readings can be large; an effect the other way counts as inactive or inconclusive.

SMILES | HCMV inh | HCV inh | Pf growth 48h | Pf growth 96h | HCV confirm | HCV cytotox
Oc1ccccc1-c1nc(NCc2cccnc2)c2ccccc2n1 | -30 | 5.6µM* | 15µM* | ? | 13µM* | 12%
O=C(Nc1cc(Br)ccc1O)c1cnn2c(C(F)F)cc(C3CC3)nc12 | -7 | ? | 4.1µM* | -23% | 7µM* | -95%
CCOc1cc(/C=C2/SC(=S)NC2=O)ccc1OC(=O)c1ccco1 | 0 | 3.5µM* | 30% | 6% | -15% | -10%
ON=C1c2cc(OCCN3CCCCC3)ccc2-c2ccc(OCCN3CCCCC3)cc21 | . | 3.2µM* | 1.7µM* | 1.5µM* | ? | -12%
CCN(Cc1ccccc1)S(=O)(=O)c1ccc(F)c(C(=O)Nc2ccc(C(C)C)cc2)c1 | -16 | . | . | . | . | .
COC(=O)[C@]1(C)CCC[C@@]2(C)C3CC[C@]4(OC(C)=O)C[C@@]3(CCC21)CC4=O (some centres not stated) | -23 | ? | ? | ? | . | .
COc1cc(OC)c2ccc(=O)oc2c1C(CC(=O)N1CCOCC1)c1ccc(N(C)C)cc1 (configuration not stated) | -9 | 1% | ? | ? | . | .
COCCN(C(=O)COC(=O)/C=C/c1ccc(OC)c(OC)c1)c1c(N)n(Cc2ccccc2)c(=O)[nH]c1=O | -29 | ? | ? | ? | ? | 27%
O=C(Nc1ccc(Cl)cc1)N[C@@H]1c2c(ccc3ccccc23)OC[C@@H]1CO | ? | ? | 44% | 44% | ? | ?
Oc1cccc(Nc2nc(O)c(/C=C3\C=Nc4ccccc43)s2)c1 | 28 | ? | 30% | -16% | . | .
O=[N+]([O-])c1ccc(/C=[N+](\[O-])[C@@H]2CCCC[C@@H]2/[N+]([O-])=C/c2ccc([N+](=O)[O-])o2)o1 | -98* | ? | -3%[0.00184 µM] | ? | ? | ?
CCCSc1ncc(Cl)c(C(=O)N2CCN(c3cccc(Cl)c3)CC2)n1 | 80 | . | . | . | . | .
C=CCNc1nc(N)c([N+](=O)[O-])c(Nc2ccccc2OC)n1 | 5 | 6.3µM* | ? | ? | 22µM* | 53%
Cn1c(=O)cc(OCC(=O)NCCCN2CCN(c3ccccc3F)CC2)c2ccccc21 | ? | -24% | . | ? | . | .
Cc1c(NC(=O)c2cc(-c3ccccc3)on2)c(=O)n(-c2ccccc2)n1C | -36 | 6% | 4% | -17% | . | .
Cc1cc(/C=N/NC(=O)c2ccccc2F)c(C)n1-c1ccccc1 | ? | 7.9µM* | 252% | -15% | ? | -22%
Cc1cccc(C(=O)N2CCc3cc(-c4nc(NC(=O)Cn5nnc6ccccc6c5=O)sc4C)ccc32)c1 | . | -12% | 7% | 56% | . | .
CCN1C(=O)[C@@H]2[C@@H](c3ccc(SC4CCCCC4)c(OC)c3)N3CCCC[C@@]3(C(=O)OC)[C@@H]2C1=O | -26 | 19% | . | . | . | .
CN1CCc2nc(SCCOc3ccccc3)c(C#N)cc2C1 | 0 | 3.5µM* | -12% | . | ? | 6%
COc1cccc(NC(=O)Nc2ccc(Cc3ccncc3)cc2)c1 | ? | ? | 4% | -25% | ? | 4%
COc1cc2sc(C)nc2c2sccc12 | 11 | 2.2µM* | -9% | -8%[5.75 µM] | 25µM* | 43%
CCOc1cc(/C=C/C(=O)Nc2ccc(C(=O)NCCN(CC)CC)cc2)ccc1OCC(C)C | -114* | 3.2µM* | 2.6µM* | 0.52µM* | 16µM* | 35µM*
Cc1ccc([C@H]2N[C@]3(CCCN(Cc4ccc(Cl)cc4)C3=O)[C@H]3C(=O)N(C)C(=O)[C@@H]23)cc1 | -18 | . | . | . | . | .
COc1ccc(CNc2ncnc3cc(Cl)ccc23)cc1 | -65* | 8.9µM* | 31% | ? | 25µM* | ?
COc1ccc2c(c1)Cc1sc(NC(=O)c3ccccc3C)nc1-2 | -26 | . | . | . | . | .
SMILES | HCMV inh | HCV inh | Pf growth 48h | Pf growth 96h | HCV confirm | HCV cytotox
COc1ccc(C(=O)c2c(-c3ccc(OC)cc3)oc3ccccc23)cc1 | 14 | -56% | ? | ? | . | .
COCCCNCCOCCOc1ccccc1-c1ccccc1 | -36 | 7.9µM* | -8% | ? | ? | ?
CCCc1cc(=O)oc2c3c(cc(OCC(=O)NCc4ccncc4)c12)OC(C)(C)CC3 | -39 | ? | -33% | ? | . | .
Cc1nn(CC(=O)NCCCN2CCC(N3CCCCC3)CC2)c(=O)c2cc(-c3ccccc3)nn12 | ? | 4µM* | ? | ? | 25µM* | 20%
COC(=O)C1=C(C)NC(=O)NC1c1ccc(-c2ccccc2Cl)o1 (configuration not stated) | -22 | ? | -3% | 3.7µM* | 22µM* | 2%
CCOC(=O)/C=C1/N(C)c2ccccc2C1(C)C | -30 | 10% | 76% | 38% | . | .
NC(N)=NC(N)=NCCc1ccccc1 | -82* | 3.2µM*! | -9% | ? | 2.8µM* | ?
CCn1ccnc1CNC(=O)CC1C(=O)NCCN1Cc1ccc(OC)cc1OC (configuration not stated) | -28 | 8% | 16% | -19% | . | .
Cc1cc(NCc2ccccn2)n2nc(C)c(-c3ccc(Cl)cc3)c2n1 | -99* | 4.5µM* | 1.7µM* | 2.9µM* | 11µM* | -28%
O=C(Cc1ccc(Cl)cc1)Nc1ccc(-c2nnc(-c3ccco3)o2)cc1 | 1 | ? | ? | 75% | . | .
Nc1ccccc1C#Cc1ccc([N+](=O)[O-])cc1 | 114 | ? | . | . | 1.8µM* | 9%
CCOC(=O)Nc1ccc(NCc2ccc(F)cc2)nc1N | -24 | 0.89µM* | 13µM* | 6.7µM* | -23% | 16%
COc1ccccc1N1CCN(C(=O)c2cnn(-c3ccc(F)cc3F)c2C2CCNCC2)CC1 | -8 | . | . | . | . | .
COc1ccc(C)cc1NC(=O)CN(c1cc(C(F)(F)F)ccc1Cl)S(C)(=O)=O | -9 | . | . | . | . | .
Cc1ccccc1-c1nc(CN2CCC(C(=O)NCCCN3CC(C)CC(C)C3)CC2)c(C)o1 (configuration not stated) | 1 | 1.3µM* | ? | 220% | 1.4µM* | ?
Cc1nc2nc(C)n(CCN3CCOCC3)c(=O)c2c(-c2cccc([N+](=O)[O-])c2)c1C(=O)CCCCCCCCCCN1CCC(c2ccccc2)(c2ccccc2)CC1 | -78* | ? | . | . | 14µM* | ?

Screening data as filed in PubChem BioAssay.
